# Measured values published in PubChem BioAssay (Tox21).
# Several values for one entry are separate records, joined by “and”; a condition that tells them apart may be missing. Equal entries are not always repeated. Inconclusive results are not listed. A call without a number means that no potency is given here. Activity calls are given as the source filed them. Calls come from the whole dose curve; as a rule, active = well fitted curve in the direction sought with a large enough effect in the repeat runs; inconclusive = weak or mixed curves; inactive = no such curve, though single readings can be large; an effect the other way counts as inactive or inconclusive.
# Tested on: not listed separately
# Experiment: Caspase-3/7 induction in CHO-K1 cells by small molecules, qHTS assay (AID 1346980); note: nearly all actives have a fitted effect of over 15% in size
# Conditions: CHO-K1 caspase-3/7 induction, Caspase-Glo luminescence, 17 h; series mostly up to 92.4 µM
# In short: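 Luminescent Caspase-Glo 3/7 read (30min, room temperature) quantified apoptosis induction. Cells were wild-type CHO-K1, treated with compound for 17hr at 37 C and 5% CO2.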
# Potency is the fitted concentration of half-maximal effect.
row,SMILES,Potency
1,C1CC(COCC2CO2)CCC1COCC1CO1 (centres undefined),inactive
2,CCCCOC(=O)C(C)CC (centres undefined),inactive
3,C=CC(=C)CCC=C(C)C,inactive
4,CSc1ccc2c(c1)N(CCC1CCCCN1C)c1ccccc1S2 (centres undefined),19.3 µM (active)
5,CCCCCCCCCCCCCC[n+]1ccccc1,inactive
6,Clc1ccccc1CN1CCc2sccc2C1,inactive
7,C[Si](C)(C)Cl,inactive
8,C=CC(C)(CCC=C(C)C)OC(=O)/C=C/c1ccccc1 (centres undefined),inactive
9,CCc1ccc(O)c(C(C)(C)C)c1,inactive
10,C[C@H]1O[C@@H](O[C@H]2[C@@H](O)C[C@H](O[C@H]3[C@@H](O)C[C@H](O[C@H]4CC[C@@]5(C)[C@H](CC[C@@H]6[C@@H]5C[C@@H](O)[C@]5(C)[C@@H](C7=CC(=O)OC7)CC[C@]65O)C4)O[C@@H]3C)O[C@@H]2C)C[C@H](O)[C@@H]1O,inactive
11,CN(Cc1cc(Br)cc(Br)c1N)C1CCCCC1,inactive
12,Cc1ccc2ccc3cccc4ccc1c2c34,inactive
13,CCC(C)c1cc([N+](=O)[O-])cc([N+](=O)[O-])c1OC(=O)OC(C)C (centres undefined),inactive
14,CC(=O)Nc1ccc(O)cc1,inactive
15,O=C1c2c(O)ccc([N+](=O)[O-])c2C(=O)c2c([N+](=O)[O-])ccc(O)c21,inactive
16,COC(=O)[C@]1(C)CCC[C@@]2(C)[C@H]1CC=C1C=C(C(C)C)CC[C@@H]12,inactive
17,C[C@@H]1CC[C@H]2C(C)(C)[C@H]3C[C@@]12CC[C@@]3(C)O,inactive
18,C=C1C(C)(C)[C@@]2(Cl)C(Cl)[C@]1(Cl)C(Cl)(Cl)C2(Cl)Cl (some centres undefined),60 µM (active)
19,CC(CN(C)C)CN1c2ccccc2CCc2ccccc21 (centres undefined),inactive

# Tested on: not listed separately
# Experiment: Caspase-3/7 induction in HepG2 cells by small molecules, qHTS cell viability counter screen (AID 1346981); note: nearly all actives have a fitted effect of over 30% in size
# Conditions: CellTiter-Fluor fluorescence, 17 h; series mostly up to 92.4 µM
# In short: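 Wild-type HepG2 cells (2,000/well) were allowed to settle for 5 hr at 37 C, 5% CO2, then dosed with compounds in DMSO by pin transfer. After 16 hr at 37 C, CellTiter-Fluor was added and fluorescence read 1 hr later.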
SMILES,Potency,"activity change, negative = cytotoxicity"
Oc1ccc(-c2ccccc2)c(Cl)c1,inactive,–
O=C(O)CCn1c2c(c3ccccc31)C[C@H](NS(=O)(=O)c1ccc(F)cc1)CC2,inactive,–
c1cc(OCC2CO2)cc(OCC2CO2)c1 (centres undefined),60.6 µM (active),–
CCCOc1sc(C(=O)N2CCC(c3cc(CN)ccc3F)CC2)c(C)c1Br,49.9 µM (active),–
CCN(CC)c1ccc(N)cc1,25 µM (active),–
C=C/C=C/C=C/CCCCC,–,-1.07% [at 19 µM] (inactive)
CCCCCCCCCCCCCOP(=O)(O)O,inactive,–
CC(C)N=C(N)/N=C(\N)Nc1ccc(Cl)cc1,inactive,–
O=C1C=CC(=O)N1c1ccccc1,61.1 µM (active),–
CCCCCCCC/C=C\CCCCCCCC(=O)OCCOC(=O)CCCCCCC/C=C\CCCCCCCC,inactive,–
C1CC(COCC2CO2)CCC1COCC1CO1 (centres undefined),inactive,–
CCCCOC(=O)C(C)CC (centres undefined),inactive,–
C=CC(=C)CCC=C(C)C,inactive,–
CSc1ccc2c(c1)N(CCC1CCCCN1C)c1ccccc1S2 (centres undefined),60.9 µM (active) and 29.8 µM (active),–
CCCCCCCCCCCCCC[n+]1ccccc1,27.3 µM (active),–
Clc1ccccc1CN1CCc2sccc2C1,inactive,–
C[Si](C)(C)Cl,inactive,–
C=CC(C)(CCC=C(C)C)OC(=O)/C=C/c1ccccc1 (centres undefined),inactive,–
CCc1ccc(O)c(C(C)(C)C)c1,inactive,–
C[C@H]1O[C@@H](O[C@H]2[C@@H](O)C[C@H](O[C@H]3[C@@H](O)C[C@H](O[C@H]4CC[C@@]5(C)[C@H](CC[C@@H]6[C@@H]5C[C@@H](O)[C@]5(C)[C@@H](C7=CC(=O)OC7)CC[C@]65O)C4)O[C@@H]3C)O[C@@H]2C)C[C@H](O)[C@@H]1O,inactive,–
Cc1cccc(C)c1NC(=O)CN1CCN(CCCC(c2ccc(F)cc2)c2ccc(F)cc2)CC1,21.1 µM (active),–
CN(Cc1cc(Br)cc(Br)c1N)C1CCCCC1,inactive,–
Cc1ccc2ccc3cccc4ccc1c2c34,inactive,–
CCC(C)c1cc([N+](=O)[O-])cc([N+](=O)[O-])c1OC(=O)OC(C)C (centres undefined),61.1 µM (active),–
CC(=O)Nc1ccc(O)cc1,inactive,–
O=C1c2c(O)ccc([N+](=O)[O-])c2C(=O)c2c([N+](=O)[O-])ccc(O)c21,24.1 µM (active),–
COC(=O)[C@]1(C)CCC[C@@]2(C)[C@H]1CC=C1C=C(C(C)C)CC[C@@H]12,inactive,–
C[C@@H]1CC[C@H]2C(C)(C)[C@H]3C[C@@]12CC[C@@]3(C)O,inactive,–
Cc1c(-c2ccc(O)cc2)n(Cc2ccc(OCCN3CCCCCC3)cc2)c2ccc(O)cc12,29.8 µM (active),–

# Target: Nuclear receptor subfamily 1 group I member 2 (Homo sapiens) (UniProt O75469)
# Experiment: Human pregnane X receptor (PXR) small molecule agonists, qHTS assay (AID 1346982); note: nearly all actives have a fitted effect of over 35% in size
# Conditions: PXR-Luc HepG2, CYP3A4 luciferase reporter, 24 h; series mostly up to 92.4 µM
# In short: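 PXR-Luc HepG2 cells (CYP3A4 promoter-driven luciferase) were seeded in medium with 5% charcoal-stripped FBS, left 5 hr at 37 C, then exposed to compounds in DMSO for 24 hr. Luminescence was read after ONE-Glo addition.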
# Nuclear receptor subfamily 1 group I member 2 (Homo sapiens), sequence (O75469 whole entry, looked up): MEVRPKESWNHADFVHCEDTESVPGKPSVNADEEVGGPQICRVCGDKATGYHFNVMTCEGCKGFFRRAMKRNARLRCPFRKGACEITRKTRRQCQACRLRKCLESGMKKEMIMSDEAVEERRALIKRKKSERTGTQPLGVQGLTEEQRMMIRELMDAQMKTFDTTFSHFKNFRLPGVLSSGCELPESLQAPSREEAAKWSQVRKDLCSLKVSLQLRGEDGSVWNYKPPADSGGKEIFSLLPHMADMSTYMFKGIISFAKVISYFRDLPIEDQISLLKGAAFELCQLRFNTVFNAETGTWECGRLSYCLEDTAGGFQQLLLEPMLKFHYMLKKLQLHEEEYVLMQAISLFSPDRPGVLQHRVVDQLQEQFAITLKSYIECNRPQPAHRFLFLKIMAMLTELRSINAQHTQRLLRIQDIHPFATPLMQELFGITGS
SMILES,Potency,activation
Oc1ccc(-c2ccccc2)c(Cl)c1,24.3 µM (active),–
c1cc(OCC2CO2)cc(OCC2CO2)c1 (centres undefined),21.5 µM (active),–
C=CC(=O)OCC(O)COc1ccccc1 (centres undefined),inactive,–
COc1cc(C(C)C)c2c(c1)S(=O)(=O)N(COc1cc(=O)n3cccc(OCCN4CCCCC4)c3n1)C2=O,13 µM (active),–
CCCOc1sc(C(=O)N2CCC(c3cc(CN)ccc3F)CC2)c(C)c1Br,inactive,–
CCN(CC)c1ccc(N)cc1,inactive,–
C=C/C=C/C=C/CCCCC,–,9.15% [at 19 µM] (inactive)
CCCCCCCCCCCCCOP(=O)(O)O,inactive,–
CC(C)N=C(N)/N=C(\N)Nc1ccc(Cl)cc1,inactive,–
O=C1C=CC(=O)N1c1ccccc1,inactive,–
CCCCCCCC/C=C\CCCCCCCC(=O)OCCOC(=O)CCCCCCC/C=C\CCCCCCCC,71.2 µM (active),–
CCCCOC(=O)C(C)CC (centres undefined),inactive,–
CSc1ccc2c(c1)N(CCC1CCCCN1C)c1ccccc1S2 (centres undefined),9.65 µM (active) and 5.96 µM (active),–
C[Si](C)(C)Cl,inactive,–
C=CC(C)(CCC=C(C)C)OC(=O)/C=C/c1ccccc1 (centres undefined),61.1 µM (active),–
C=C(c1ccc(C(=O)O)cc1)c1cc2c(cc1C)C(C)(C)CCC2(C)C,inactive,–
CCc1ccc(O)c(C(C)(C)C)c1,inactive,–
Cc1cccc(C)c1NC(=O)CN1CCN(CCCC(c2ccc(F)cc2)c2ccc(F)cc2)CC1,inactive,–
CN(Cc1cc(Br)cc(Br)c1N)C1CCCCC1,13.3 µM (active),–
Cc1ccc2ccc3cccc4ccc1c2c34,inactive,–
CCC(C)c1cc([N+](=O)[O-])cc([N+](=O)[O-])c1OC(=O)OC(C)C (centres undefined),61.1 µM (active),–
CC(=O)Nc1ccc(O)cc1,inactive,–
C[C@@H]1CC[C@H]2C(C)(C)[C@H]3C[C@@]12CC[C@@]3(C)O,inactive,–
C=C1C(C)(C)[C@@]2(Cl)C(Cl)[C@]1(Cl)C(Cl)(Cl)C2(Cl)Cl (some centres undefined),10.7 µM (active),–
CC(CN(C)C)CN1c2ccccc2CCc2ccccc21 (centres undefined),23.7 µM (active),–
Cc1c(-c2ccc(O)cc2)n(Cc2ccc(OCCN3CCCCCC3)cc2)c2ccc(O)cc12,9.44 µM (active),–
